In PubChem BioAssay AID687001 (Broad Institute, 2013):
Potency and affinity values are given separately. Calls of active or inactive are those of the source.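 How the source made its calls: active means signal-lowering compounds whose fitted half-maximal concentration is at or below twice the top tested dose in every run; inconclusive means runs disagree, flat 30 to 70% inhibition, or poor curve fit; inactive means the rest.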

Biological target: Protein S100-A4 (Homo sapiens) (UniProt P26447)
Assay: human S100A4 peptide interaction inhibition curves – biochemical, fluorescence polarization, cherry-picked hits, dose response (AID 687001);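 further: 0% = DMSO neutral control wells and -100% = TFP positive control wells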
Details: FP, S100A4/TAMRA-myosin IIA peptide binding; series mostly up to 11 µM; activity change, negative = inhibition: at the top concentration

Chain of Protein S100-A4 (Homo sapiens) (P26447 whole entry, looked up): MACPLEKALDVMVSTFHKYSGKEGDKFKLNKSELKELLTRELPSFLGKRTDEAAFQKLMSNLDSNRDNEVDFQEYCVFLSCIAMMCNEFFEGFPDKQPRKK

SMILES | activity change, negative = inhibition
CC(C)(O)C#Cc1ccc([C@H]2[C@H](CO)N3CCCCN(C(=O)c4ccc(F)cc4)C[C@@H]23)cc1 | 16.9% (inactive)
Nc1nnc(COc2ccc(Br)cc2Br)s1 | -1.77% (inactive)
CCNC(=O)C[C@@H]1CC[C@@H](NS(=O)(=O)c2ccc(F)cc2)[C@H](CO)O1 | -4.28% (inactive)
COc1ccc(CN(C)C[C@H]2Oc3c(NC(=O)NC(C)C)cccc3C(=O)N([C@H](C)CO)C[C@H]2C)cc1 | -3.85% (inactive)
Cc1ccc(C(=O)N2CCCC(CCC(=O)N3CCN(c4ccccn4)CC3)C2)cc1 (centres undefined) | 3.63% (inactive)
COC(=O)c1cccc(NC(=O)c2ccc3c(c2)C(=O)N(Cc2cccnc2)C3=O)c1 | -2.91% (inactive)
Cc1cc(-c2nc(C)c(-c3nnc(SCC(=O)Nc4ccc(Cl)cc4)n3C)s2)no1 | 0.268% (inactive)
CSC[C@H]1CN(Cc2cccnc2)C(=O)[C@@H]1CC(=O)Nc1ccc(Br)cc1 | 1.54% (inactive)
COc1ccc(CNC(=O)c2cc(S(=O)(=O)N3CCCCC3)ccc2Cl)cc1OC | -1.49% (inactive)
Cc1csc(=O)n1CC(=O)OCc1nnc(-c2ccc(Cl)cc2)o1 | 20.9% (inactive)
COCC(=O)N[C@H]1C=C[C@@H](CC(=O)OC)O[C@@H]1CO | -0.487% (inactive)
C[C@@H]1CCCCO[C@@H](CN(C)C(=O)Nc2cccc3ccccc23)[C@H](C)CN([C@@H](C)CO)C(=O)c2cc(NC(=O)C3CCCCC3)ccc2O1 | 17.6% (inactive)
C[C@@H]1CN([C@H](C)CO)C(=O)c2cc(C3=CCCC3)cnc2O[C@@H]1CN(C)Cc1ccc(F)cc1 | 3.31% (inactive)
COc1ccc(C#Cc2ccc([C@@H]3[C@@H](CO)N4CCCCN(C(=O)Nc5ccc(F)cc5)C[C@@H]34)cc2)cc1 | 31.6% (inactive)
